Screens from PubChem BioAssay.
In the library only some 4.3% were active in any assay of this set; here they are far more common.
UBC13 inh = UBC13 polyubiquitin chain formation inhibitors, primary screen, biochemical, TR-FRET, uHTS; 330,000 compounds, 0.47% hits; inhibition, % at 20 µM; in the data active = inhibition above about 45%, passing the limit was not always enough
Target sequence (P61088 whole entry, looked up): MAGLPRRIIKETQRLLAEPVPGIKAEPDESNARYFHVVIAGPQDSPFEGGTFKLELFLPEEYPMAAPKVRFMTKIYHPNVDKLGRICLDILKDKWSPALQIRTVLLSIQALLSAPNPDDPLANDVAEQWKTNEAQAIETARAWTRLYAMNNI
NR3A LBD binder = binders of NR3A ligand-binding domain, primary screen, biophysical, differential scanning fluorimetry, uHTS. AID 1259313, 2017. Glutamate receptor ionotropic, NMDA 3A (GRIN3A) ligand-binding domain. Tm shift relative to glycine control, % at 25 µM. NR3A LBD differential scanning fluorimetry, Tm shift; 0% = protein alone, 100% = glycine-bound protein. 340,000 compounds, 2.5% hits;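 active = melting temperature shift of at least 10% of the positive control shift, at one fixed dose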
Yeast superoxide = reduction of superoxide in aged yeast, primary screen, HTS; S. cerevisiae aged cells, superoxide DHE fluorescence; hits give low values; superoxide response (% of plate mean), % at 10 µM; 330,000 compounds, 0.18% hits; AID 2690, 2010;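 active = superoxide response under a set limit, about three screen SD below normal, cut at about 65% in these data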;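 note: yeast aged for seven days with compound at 30 °C before DHE staining; 100% = average MFI of all compound-treated wells on the plate with controls excluded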
NALP1 yeast inh = NALP1 inflammasome inhibitors in reconstituted yeast, colorimetric, S. cerevisiae, triplicate retest. S. cerevisiae NALP1/ASC/caspase-1 growth, X-gal OD620, 72 h. inhibition, % at 10 µM. 280,000 compounds, 0.61% hits; in the data active = inhibition mostly above about 24%, no sharp cut-off; inactive = mostly below about 32%
dFosB act-1 = activators of delta FosB homodimer, primary screen, biochemical, fluorescence polarization, TAMRA-CDK5 oligo, single point; AID 493131, 2011; Protein FosB (Mus musculus), P13346; 340,000 compounds, 0.99% hits; activation, % at 25 µM; purified delta FosB; percent of positive-control signal above neutral wells;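 active = mean activation above about 17%, with every replicate also reaching it, limit read from the data, passing the limit was not always enough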
dFosB act-2 = activators of mouse delta FosB DNA binding, confirmation, biochemical, fluorescence polarization, TAMRA-CDK5 oligo, cherry-picked samples. shares compounds with dFosB act-1. AID 588690, 2011. 2,400 tested, under 10 active. activation, % at 24.9 µM. purified delta FosB; normalised: neutral wells 0, positive control 100;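 active = highest replicate activation at or above 34% and every replicate reaching that threshold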;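 note: higher polarization means more probe DNA bound by delta FosB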
* hit, by the source's call; i = inactive; nt = not tested or not shown.

SMILES	UBC13 inh	NR3A LBD binder	Yeast superoxide	NALP1 yeast inh	dFosB act-1	dFosB act-2
O=C1N/C(=N/NC(=O)c2cccc3ccccc23)S/C1=C\c1ccccc1OCc1ccccc1	nt	8.3	nt	-8.1	-11.3	nt
COc1cc(OC)c2nc(C)c3c(c2c1)N(c1ccc(O)cc1)CC3	nt	1.4	92.2	5.2	46.7*	5.8
CCn1c(SCC(=O)NC2CCCCC2)nc2c(c1=O)SCC2	-7.3	-2.1	91.3	11.1	-7.0	nt
NS(=O)(=O)c1ccc(NC(=O)COc2ccc(Cl)cc2)cc1	4.8	-1.0	98.6	26.3	-5.4	nt
O=C(CNC(=O)c1cccc(-n2cnnn2)c1)Nc1ccc(F)c(F)c1	-0.7	-2.5	104.6	nt	-9.0	nt
COCCN(C(=O)c1ccc2c(c1)C(=O)N(c1ccccc1Cl)C2=O)c1c(N)n(CC(C)C)c(=O)[nH]c1=O	nt	-1.2	nt	nt	-5.9	nt
NNC(=S)NCCc1ccccc1	2.5	0.7	111.2	-16.2	-2.8	nt
CC(=O)Nc1ccc(C(=O)NN2C(=O)c3ccccc3C2=O)cc1	1.6	-9.5	97.1	-10.4	4.6	nt
Cc1cc(C)c(-c2cc(NC(=O)COC(=O)c3ccc(NC(=O)CC#N)cc3)n(-c3ccccc3)n2)cc1C	-13.2	27.2*	112.7	nt	51.3*	2.4
COc1ccc(CCNC(=O)c2nnn(CC(=O)Nc3ccc(C)cc3C)c2N)cc1OC	-8.8	7.5	i	38.3	52.8*	6.0
O=C(c1ccc(Cn2cnnn2)cc1)N1CCCC(Nc2ccc(F)c(F)c2)C1 (configuration not stated)	7.1	2.0	101.8	-0.6	-1.0	nt
Cc1cc(C)c2ccc(Cl)cc2n1	-9.5	-2.0	82.4	0.7	-5.0	nt
Cc1ccc(C)c(NC(=O)CN2C(=O)NC(CCc3ccccc3)C2=O)c1 (configuration not stated)	7.2	2.3	112.0	nt	33.6*	1.0
Cc1ccc(NC(=O)c2sccc2C)nc1	-13.1	-22.5	106.3	18.7	-6.8	nt
CC(C)N1CSC(=S)N(Cc2ccccc2)C1	-3.5	0.7	102.6	-9.0	-3.3	nt
CC(=O)Cc1nsc(NC(=O)c2ccc(COc3ccccc3C)o2)n1	4.5	-0.2	66.2	0.4	-5.2	nt
CCOc1cccc2cc(C(=O)NCc3ccc(Cl)cc3)c(=N)oc12	-7.1	1.5	107.1	19.4	-12.5	nt
Cc1ccc(C(=O)Nc2cccc(C(F)(F)F)c2)cc1NC(=O)c1nccn1C	26.9	-3.1	98.4	nt	26.6*	-0.7
CCC1(C(=O)OC)NC(c2ccco2)C2C(=O)N(c3ccc(F)cc3)C(=O)C21 (configuration not stated)	-2.7	-0.9	107.9	17.7	0.6	nt
CC(=O)OCC(=O)Nc1ccc(SC(F)F)cc1	0.6	-1.0	93.3	18.0	-4.8	nt
O=C(Nc1cccc2c1CCCC2)C1CCCN(S(=O)(=O)c2cccc3nonc23)C1 (configuration not stated)	-13.4	-2.2	92.5	nt	24.3*	4.2
S=C(NCCc1ccccc1)N/N=C/c1ccc(Cl)cc1	-5.4	6.0	99.5	nt	3.5	nt
COc1ccc(S(=O)(=O)N(C)C)cc1NC(=O)COC(=O)C1CC1	-7.5	1.2	81.9	nt	-1.5	nt
COc1ccccc1C(=O)Nc1ccc(-c2nnn(CC(=O)NCc3ccco3)n2)cc1	2.1	0.8	100.7	nt	41.8*	6.7
C=CC[n+]1c(-c2ccc(OC)c(OC)c2)csc1NNC(=O)Nc1ccccc1	9.5	-1.1	88.2	-9.7	-6.1	nt
c1ccc(CN2CCC(N3CCN(Cc4ccc5c(c4)OCO5)CC3)CC2)cc1	0.1	-0.4	102.6	nt	5.4	nt
COc1ccc(C(=O)Nc2nc3ccc4nc(C)sc4c3s2)cc1	10.0	-1.3	99.9	12.1	22.8*	3.5
O=C1Nc2c(Br)cc(Br)c3cccc1c23	3.4	-0.3	101.3	1.0	89.6*	2.6
